In the supplement of paper PMC10849652:
Targets with a hit are over-represented here; the source holds about 8,800 in all. About 0.5% of all pairs of compound and target were hits.

Key:
Assay in all cases: log2 fold change, soluble protein after heating vs DMSO (PISA); higher = thermal stabilisation; K562 lysate, 10 uM; active = over 0.2 and 3.5 SD of the protein, either way, in both replicates (recomputed)
[1] = compound: CC1=C(C(CC(=O)N1)C2=CC=C(C=C2)C(F)(F)F)C(=O)NC3=C(C=C4C(=C3)C=NN4)F
Procedure, shortened: (§1)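 Log-two fold change in thermal stability relative to solvent controls is reported from duplicates. For each sample, crude K562 extract from dounce-homogenised pellets in PBS pH 7.4 with 1 mM MgCl2, at 1 mg/mL protein, was treated with 10 μM compound for 30 min. Aliquots heated for 3 min across 48°C-58°C were pooled, brought to 0.5% NP-40 at 4°C and cleared at 21,000xg for 90 min. The supernatant was quantified by TMTpro 16plex LC-MS/MS with channel sums equalised.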

[2] = compound: CCn1cc(-c2ccnc3[nH]c(-c4cccc(CN(C)C)c4)cc23)c(-c2ccc(NC(=O)N(C)C)cc2)n1
Procedure, shortened: as §1

[3] = compound: CN1CCC(CNc2ccc3ncc(-c4cccc(OC(F)(F)F)c4)n3n2)CC1
Procedure, shortened: as §1

[4] = compound: CC(=O)c1cnc2ccc(-c3cc(Cl)c(O)c(Cl)c3)nc2c1N[C@H]1CC[C@H](CN(C)C)CC1
Procedure, shortened: as §1

ralimetinib = compound: CC(C)(C)Cn1c(N)nc2ccc(-c3[nH]c(C(C)(C)C)nc3-c3ccc(F)cc3)nc21 [ralimetinib]
Procedure, shortened: as §1

[5] = compound: CC(C)(O)CC(=O)NCCn1ccc2ncnc(Nc3ccc(Oc4cccc(C(F)(F)F)c4)c(Cl)c3)c21
Procedure, shortened: as §1

[6] = compound: CC(C)C1=C2N=C(C=C(N2N=C1)NCC3=CC=CC=C3)NCCCCCCN
Procedure, shortened: as §1

[7] = compound: CC1=C(C2=C(C=C1)C(=O)C3=CC=CC=C3N2CCCN)C
Procedure, shortened: as §1

[8] = compound: CC1=C(C=C(C=C1)NC(=O)C2=CC(=CC=C2)N(C)C)NC(=O)C3=CC=C(C=C3)O
Procedure, shortened: as §1

[9] = compound: CC1=CC=C(C=C1)SC2=C3C=C(SC3=CN=C2)C(=O)N
Procedure, shortened: as §1

[10] = compound: CCCS(=O)(=O)Nc1ccc(F)c(C(=O)c2c[nH]c3ncc(Cl)cc23)c1F
Procedure, shortened: as §1

barasertib = compound: CCN(CCCOc1ccc2c(Nc3cc(CC(=O)Nc4cccc(F)c4)[nH]n3)ncnc2c1)CCOP(=O)(O)O [barasertib]
Procedure, shortened: as §1

[11] = compound: CC[C@@H]1C(=O)N(C)c2cnc(Nc3ccc(C(=O)NC4CCN(C)CC4)cc3OC)nc2N1C1CCCC1
Procedure, shortened: as §1

volasertib = compound: CC[C@@H]1C(=O)N(C)c2cnc(Nc3ccc(C(=O)N[C@H]4CC[C@H](N5CCN(CC6CC6)CC5)CC4)cc3OC)nc2N1C(C)C [volasertib]
Procedure, shortened: as §1

[12] = compound: CCn1c(C(=O)N(C2CC2)C2CC2)cc2c3c(ncn3C)c(Nc3cc(C)n(C)n3)nc21
Procedure, shortened: as §1

ibrutinib = compound: C=CC(=O)N1CCC[C@@H](n2nc(-c3ccc(Oc4ccccc4)cc3)c3c(N)ncnc32)C1 [ibrutinib]
Procedure, shortened: as §1

[13] = compound: CC1=C(C=C(C=C1)NC(=O)C2=CC(=CC=C2)C(C)(C)C#N)NC3=CC4=C(C=C3)N=CN(C4=O)C
Procedure, shortened: as §1

sotrastaurin = compound: CN1CCN(c2nc(C3=C(c4c[nH]c5ccccc45)C(=O)NC3=O)c3ccccc3n2)CC1 [sotrastaurin]
Procedure, shortened: as §1

Measured: log2 fold change

STK17A (UniProt Q9UEE5)
Chain of UniProt Q9UEE5 (Q9UEE5 whole entry, looked up): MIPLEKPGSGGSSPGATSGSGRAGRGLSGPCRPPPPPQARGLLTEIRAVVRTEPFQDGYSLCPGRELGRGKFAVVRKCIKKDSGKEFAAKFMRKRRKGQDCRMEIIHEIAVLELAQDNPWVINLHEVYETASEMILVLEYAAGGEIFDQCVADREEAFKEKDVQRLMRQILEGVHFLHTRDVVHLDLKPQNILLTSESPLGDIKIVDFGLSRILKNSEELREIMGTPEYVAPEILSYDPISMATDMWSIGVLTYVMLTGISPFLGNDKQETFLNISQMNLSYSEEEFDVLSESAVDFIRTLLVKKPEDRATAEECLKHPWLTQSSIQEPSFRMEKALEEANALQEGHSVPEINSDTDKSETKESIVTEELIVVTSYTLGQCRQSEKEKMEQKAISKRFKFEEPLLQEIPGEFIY
inactive: [1] 0.213 | [2] 0.164 | [3] -0.109

SRC isoform 2 (UniProt P12931)
Chain of UniProt P12931 (P12931 whole entry, looked up): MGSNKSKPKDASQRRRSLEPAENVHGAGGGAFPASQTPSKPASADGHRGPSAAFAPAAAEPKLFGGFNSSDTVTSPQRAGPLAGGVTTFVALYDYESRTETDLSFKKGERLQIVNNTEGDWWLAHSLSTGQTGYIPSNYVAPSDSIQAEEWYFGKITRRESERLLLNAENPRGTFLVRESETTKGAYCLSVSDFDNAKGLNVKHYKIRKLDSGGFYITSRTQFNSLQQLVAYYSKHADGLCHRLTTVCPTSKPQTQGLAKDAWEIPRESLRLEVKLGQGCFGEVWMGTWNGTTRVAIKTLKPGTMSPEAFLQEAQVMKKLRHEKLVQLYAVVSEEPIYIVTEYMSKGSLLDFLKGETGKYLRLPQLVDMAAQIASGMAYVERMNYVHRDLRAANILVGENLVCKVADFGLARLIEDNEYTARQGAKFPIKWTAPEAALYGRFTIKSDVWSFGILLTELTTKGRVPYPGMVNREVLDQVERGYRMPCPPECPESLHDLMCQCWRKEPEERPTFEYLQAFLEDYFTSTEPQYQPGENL
inactive: [4] -0.061 | ralimetinib -0.035 | [5] 0.075 | [6] 0.052 | [7] 0.07 | [8] 0.042 | [9] 0 | [10] 0.166 | barasertib 0.133 | [11] 0.045 | volasertib -0.039 | [12] -0.024 | [2] 0.184 | [3] -0.121

STAU1 isoform 3 (UniProt O95793)
Chain of UniProt O95793 (O95793 whole entry, looked up): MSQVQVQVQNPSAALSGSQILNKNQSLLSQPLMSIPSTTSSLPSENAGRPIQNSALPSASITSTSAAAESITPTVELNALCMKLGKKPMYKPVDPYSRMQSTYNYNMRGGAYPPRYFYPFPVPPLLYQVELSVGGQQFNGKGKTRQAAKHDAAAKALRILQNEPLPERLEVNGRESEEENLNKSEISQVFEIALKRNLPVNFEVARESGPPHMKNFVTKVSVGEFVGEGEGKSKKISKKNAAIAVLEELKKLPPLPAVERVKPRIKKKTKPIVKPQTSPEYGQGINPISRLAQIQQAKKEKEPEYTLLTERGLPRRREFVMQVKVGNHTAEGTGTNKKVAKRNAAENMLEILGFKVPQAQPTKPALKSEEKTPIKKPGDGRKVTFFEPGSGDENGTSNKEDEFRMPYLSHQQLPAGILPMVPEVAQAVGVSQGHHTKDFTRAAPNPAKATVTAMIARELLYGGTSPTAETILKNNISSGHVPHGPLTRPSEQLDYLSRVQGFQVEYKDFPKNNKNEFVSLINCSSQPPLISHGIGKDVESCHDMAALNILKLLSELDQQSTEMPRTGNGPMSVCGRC
inactive: ibrutinib -0.094 | [6] 0.028 | [1] 0.012 | [13] -0.064 | barasertib 0.014 | [2] -0.166 | [3] -0.016 | sotrastaurin 0.092
